High-throughput results from PubChem BioAssay.
Rows were chosen to be rich in hits. Some 6.6% of all compounds tested hit in one or more screens of this group.
Anthrax LF inh2 – anthrax lethal factor protease inhibition; inhibition, % at 10 µM; 0.12% of 360,000 active; multiplex microsphere protease cleavage assay, LF; P15917; note: plate controls were buffer without enzyme for full effect and enzyme alone for no effect
FBA Mtb inh – inhibitors of M. tuberculosis fructose-bisphosphate aldolase; purified M. tuberculosis FBA, fluorescence read-out; inhibition, % at 1 µM; 2.3% of 360,000 active; AID 588726; in the data active = inhibition above about 27%;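 note: 0% = vehicle and 100% = reference inhibitor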
Target sequence (P9WQA3 whole entry, looked up): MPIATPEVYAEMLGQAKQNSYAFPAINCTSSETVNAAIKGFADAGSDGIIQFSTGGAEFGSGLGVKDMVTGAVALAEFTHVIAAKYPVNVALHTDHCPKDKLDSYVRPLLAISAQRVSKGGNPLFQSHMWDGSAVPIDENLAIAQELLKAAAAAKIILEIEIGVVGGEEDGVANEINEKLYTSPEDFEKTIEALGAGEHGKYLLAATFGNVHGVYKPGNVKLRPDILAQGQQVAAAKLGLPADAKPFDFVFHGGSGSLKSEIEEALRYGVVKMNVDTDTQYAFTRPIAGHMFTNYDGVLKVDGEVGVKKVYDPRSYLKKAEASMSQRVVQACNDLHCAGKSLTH
BoNT F protease – inhibitors of Botulinum neurotoxin F light chain protease. inhibition, % at 10 µM. 0.22% of 360,000 active. Multiplex microsphere protease cleavage assay, flow cytometry; in the data active = inhibition above about 35%, passing the limit was not always enough; inconclusive = no clear call, values can overlap the other calls; note: plate controls were buffer without enzyme for full effect and enzyme alone for no effect
BoNT-A LC inh2 – BoNT A light chain protease inhibition; multiplex microsphere protease substrate cleavage, flow cytometry; AID 588499; 0.17% of 360,000 active; inhibition, % at 10 µM; note: plate controls were buffer without enzyme for full effect and enzyme alone for no effect
Bead autofluor – flagged as autofluorescent in microsphere protease counterscreen; compound autofluorescence counterscreen, microsphere flow cytometry; stronger effect = higher value; fluorescence intensity (no concentration beside the values); 3.1% of 360,000 active; in the data active = fluorescence intensity above about 16000; inconclusive = no clear call, values can overlap the other calls
GDH-TPI counter – counter-screen for M. tuberculosis FBA inhibitors: GDH-TPI coupled enzymes. GDH-TPI coupled enzyme counterscreen, NADH absorbance. inhibition, % at 4.8 µM. 1.2% of 360,000 active. AID 588335; in the data active = inhibition above about 30%;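 note: 0% = DMSO wells and 100% = wells lacking the enzyme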
An asterisk follows results filed as active; ? = inconclusive; + = active, no number. Cut-off read from the data, not from the text of the source, unless noted: active = inhibition above about 30%; inconclusive = no clear call, values can overlap the other calls; inactive = below that.

SMILES | Anthrax LF inh2 | FBA Mtb inh | BoNT F protease | BoNT-A LC inh2 | Bead autofluor | GDH-TPI counter
CCC(=NCCCN(CC)CC)c1c(O)n(C2CCCCC2)c(=O)[nH]c1=O | -0.4 | -2.1 | -3.3 | -2.9 | 25763* | -5.7
Cc1ccc(CN2CCSc3ccc(C(=O)NCCCN4CCN(C)CC4)cc32)cc1 | -5.0 | 160.8* | -3.7 | 0.2 | 5533 | 5.1
O=C(CNC(=O)c1ccc2c(c1)OCCO2)N/N=C/c1ccco1 | -4.2 | 1.2 | 1.8 | -1.1 | 6049 | 1.1
Cc1cc(Nc2ccccc2C(=O)O)n2ncnc2n1 | -1.2 | 1.9 | -5.3 | -0.4 | 3890 | 20.4
Cc1ccccc1-n1c(C)nnc1SCC(=O)N1CCc2ccccc2C1 | -2.8 | 0.3 | 6.1 | 0.2 | 7122 | 16.5
Cc1ccc(Cn2c(=N)c(C(=O)NCC3CCCO3)cc3c(=O)n4cccc(C)c4nc32)cc1 (configuration not stated) | 1.9 | + | 4.6 | 2.9 | 5038 | 3.0
O=C(Nc1ccc(C(=O)N2CCCCC2)cc1)c1ccccc1Br | 0.7 | 1.9 | -1.0 | -2.7 | 7135 | -2.1
Cc1c(C(=O)N2CCCc3ccccc32)oc2ccc(S(=O)(=O)N3CCOCC3)cc12 | -1.2 | 0.3 | -6.0 | -2.5 | 16777* | 11.3
O=C(N/N=C/c1ccc(O)c([N+](=O)[O-])c1)C(O)(c1ccccc1)c1ccccc1 | -8.9 | -4.1 | -4.3 | -1.7 | 3694 | 35.3*
O=C(c1ccccc1)N1CCN(c2ccc([N+](=O)[O-])cc2-n2cccc2)CC1 | -4.7 | -1.6 | -11.0 | 0.0 | 6011 | 9.6
O=C(CNCc1ccccc1Cl)Nc1cc(S(=O)(=O)N2CCOCC2)ccc1Cl | -7.1 | 3.5 | -8.0 | -0.4 | 3032 | 3.0
Nc1nc(NCCCN2CCOCC2)nc(Nc2cccc(F)c2)c1[N+](=O)[O-] | -14.2 | -3.4 | ? | -6.5 | 3400 | 51.0*
O=C(Nc1cc2c(cc1Cl)-c1ccc([N+](=O)[O-])cc1C2=NO)C(F)(F)F | 0.6 | -3.5 | 1.7 | -0.1 | 3543 | 10.3
CCC(=O)NCCC(c1ccco1)c1ccccc1OC (configuration not stated) | 2.2 | 0.3 | 14.5 | 1.7 | 4656 | 10.1
Cc1cccn2c(=O)c3cc(C#N)c(=NC(=O)c4ccccc4)n(Cc4ccco4)c3nc12 | 0.1 | 182.4* | 11.5 | 5.1 | 4478 | 15.9
CSc1ccccc1-n1nnnc1SCC(=O)Nc1ccccc1C | 0.5 | -1.3 | -1.2 | -0.3 | 20932* | 8.4
CC(C)OC(=O)CSc1nnc(-c2ccc(Cl)cc2)n1N | 2.0 | 7.1 | -6.8 | -5.0 | 21439* | -11.5
C=CCOc1c2ccc(C(=O)NC3CCCc4ccccc43)cc2nn1C (configuration not stated) | -0.3 | 15.5 | -3.9 | -0.8 | 4107 | 4.8
N=C1C(c2nc3ccccc3s2)=C(O)CN1NC(=O)c1ccco1 | 0.6 | 7.8 | -7.5 | -0.7 | 3528 | 46.8*
CC1CCc2c(sc(NC(=O)COC(=O)c3ccccc3NCc3ccco3)c2C#N)C1 (configuration not stated) | -9.3 | 0.5 | -2.4 | -0.7 | 22501* | -3.9
CCOc1cc(N2CCOCC2)c(OCC)cc1NC(=O)c1ccc(S(=O)(=O)N2CC(C)OC(C)C2)cc1 (configuration not stated) | -3.2 | 2.1 | -9.2 | -1.5 | 3445 | 10.8
CN(Cc1ccccc1)C(=O)NC1CCCCC1 | 0.6 | 0.3 | -10.7 | ? | 22110* | 0.6
NS(=O)(=O)c1ccc(N/N=C/c2ccc(C(=O)O)cc2)c([N+](=O)[O-])c1 | 4.4 | -19.7 | 1.9 | 0.4 | 4318 | 66.7*
Cc1ccccc1S(=O)(=O)N(C)C[C@@H]1OCc2cn(nn2)CCCC(=O)N([C@H](C)CO)C[C@H]1C | 1.6 | -4.4 | -1.1 | -0.7 | 3751 | -10.9
COc1cc(NC(=O)CSc2nnc(-c3ccncc3)o2)cc(OC)c1OC | -1.1 | 5.1 | 15.3 | -0.2 | 5825 | 1.0
Cc1ccc(NC(=O)C2CC(=O)Nc3ncnn32)c(C)c1 (configuration not stated) | 2.3 | 0.5 | -5.2 | -0.7 | 5659 | -2.5
Nc1c(-c2cccs2)cnn1-c1nc(-c2ccc(Cl)cc2Cl)cs1 | -3.3 | -2.0 | -4.0 | ? | 23441* | -1.2
O=C(COc1ccc(Br)cc1)Nc1ccc(-c2nnc(-c3ccco3)o2)cc1 | 1.1 | 3.3 | -7.6 | -7.3 | 21839* | -9.6
COc1ccc2nc(-c3ccccc3)nc(SC)c2c1 | -4.1 | 5.7 | -7.6 | 0.9 | 2934 | 14.6
